Screen size: about 360,000 compounds; about 16,000 (4.4%) were called active. Another 9% or so got no clear call; they are omitted. Calls follow the shape of the dose curve; as a rule, active = well fitted inhibition curve with a large enough effect; inconclusive = small, poorly fitted or top-dose-only effect; inactive = no such curve, though single readings can be large or run the other way. What follows is part of a selection rich in actives, with near analogues and random picks from the rest. Where a call stands in place of a potency, no number is given.
biological target: Bromodomain adjacent to zinc finger domain protein 2B (Homo sapiens) (UniProt Q9UIF8); assay: qHTS Assay for Inhibitors of BAZ2B; settings: AlphaScreen BAZ2B-H3K14Ac peptide displacement; series mostly up to 114 µM; also: nearly all actives have a fitted effect of over 60% in size
Summary of the method: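 AlphaScreen displacement: compounds (up to 110uM) incubated 30 min at room temperature with a preformed 50 nM BAZ2B/50 nM biotinylated H3K14Ac peptide complex in PBS pH 7.4 with Tween-20. Donor and acceptor beads at 10 ug/mL final added, 20 min light-protected before reading.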
Potency is read from the fitted curve at half-maximal effect.

Sequence of Bromodomain adjacent to zinc finger domain protein 2B (Homo sapiens) (Q9UIF8 whole entry, looked up, the tested form may be a part): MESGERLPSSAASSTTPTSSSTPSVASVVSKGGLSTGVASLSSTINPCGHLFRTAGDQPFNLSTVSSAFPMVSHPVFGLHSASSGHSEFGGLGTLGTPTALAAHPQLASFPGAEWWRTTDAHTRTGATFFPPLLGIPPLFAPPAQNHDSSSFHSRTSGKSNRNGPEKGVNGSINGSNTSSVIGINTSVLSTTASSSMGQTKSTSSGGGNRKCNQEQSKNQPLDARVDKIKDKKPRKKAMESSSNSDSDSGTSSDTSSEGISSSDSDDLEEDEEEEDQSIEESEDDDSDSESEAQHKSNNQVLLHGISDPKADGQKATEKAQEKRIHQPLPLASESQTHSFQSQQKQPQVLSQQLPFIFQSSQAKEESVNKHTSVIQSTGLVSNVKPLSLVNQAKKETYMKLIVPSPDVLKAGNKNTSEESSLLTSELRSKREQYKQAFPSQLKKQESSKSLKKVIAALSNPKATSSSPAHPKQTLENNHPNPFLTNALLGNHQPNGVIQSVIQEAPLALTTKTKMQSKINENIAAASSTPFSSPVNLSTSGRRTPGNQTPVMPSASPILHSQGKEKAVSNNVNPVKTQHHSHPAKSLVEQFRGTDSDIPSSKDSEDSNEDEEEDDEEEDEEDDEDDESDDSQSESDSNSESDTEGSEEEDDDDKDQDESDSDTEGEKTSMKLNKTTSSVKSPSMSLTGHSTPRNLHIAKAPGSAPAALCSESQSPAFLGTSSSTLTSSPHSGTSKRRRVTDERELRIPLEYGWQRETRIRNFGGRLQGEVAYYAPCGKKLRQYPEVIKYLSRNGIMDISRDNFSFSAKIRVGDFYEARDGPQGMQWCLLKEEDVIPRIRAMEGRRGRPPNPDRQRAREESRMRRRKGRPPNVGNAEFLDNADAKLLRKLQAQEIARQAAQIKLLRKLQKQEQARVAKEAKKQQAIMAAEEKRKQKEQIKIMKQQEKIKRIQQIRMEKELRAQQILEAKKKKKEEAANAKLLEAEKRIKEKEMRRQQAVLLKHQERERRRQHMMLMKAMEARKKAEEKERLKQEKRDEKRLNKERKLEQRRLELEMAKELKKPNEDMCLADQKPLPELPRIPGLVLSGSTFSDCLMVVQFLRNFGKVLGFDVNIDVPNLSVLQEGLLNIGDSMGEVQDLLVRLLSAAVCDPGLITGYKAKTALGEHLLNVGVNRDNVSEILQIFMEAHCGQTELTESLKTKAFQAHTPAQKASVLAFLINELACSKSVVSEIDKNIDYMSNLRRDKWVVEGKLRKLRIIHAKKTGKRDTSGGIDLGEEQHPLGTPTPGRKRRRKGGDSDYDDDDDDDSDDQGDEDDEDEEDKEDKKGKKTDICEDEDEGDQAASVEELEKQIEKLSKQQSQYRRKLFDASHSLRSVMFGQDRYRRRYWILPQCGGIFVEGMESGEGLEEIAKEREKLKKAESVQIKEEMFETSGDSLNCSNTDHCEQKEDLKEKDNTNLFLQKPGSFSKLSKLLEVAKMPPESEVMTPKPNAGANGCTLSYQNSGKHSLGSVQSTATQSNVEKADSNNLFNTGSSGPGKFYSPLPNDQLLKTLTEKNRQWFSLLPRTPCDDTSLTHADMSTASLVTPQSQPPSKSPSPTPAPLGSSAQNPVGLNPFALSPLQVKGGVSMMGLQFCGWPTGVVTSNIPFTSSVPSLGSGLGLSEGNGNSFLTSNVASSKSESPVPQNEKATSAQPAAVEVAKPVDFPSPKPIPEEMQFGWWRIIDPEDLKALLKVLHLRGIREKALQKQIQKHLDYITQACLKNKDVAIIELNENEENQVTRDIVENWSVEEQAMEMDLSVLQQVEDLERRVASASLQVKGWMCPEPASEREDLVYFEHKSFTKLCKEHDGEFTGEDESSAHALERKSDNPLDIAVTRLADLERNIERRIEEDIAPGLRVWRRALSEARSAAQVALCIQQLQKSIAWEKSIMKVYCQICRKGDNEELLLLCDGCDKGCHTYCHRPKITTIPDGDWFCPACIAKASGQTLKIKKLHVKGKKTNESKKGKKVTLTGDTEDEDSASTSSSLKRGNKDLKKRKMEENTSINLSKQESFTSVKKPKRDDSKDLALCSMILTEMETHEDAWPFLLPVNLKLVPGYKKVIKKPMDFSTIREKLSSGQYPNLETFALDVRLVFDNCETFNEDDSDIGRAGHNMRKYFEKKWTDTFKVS

| Compound | Potency |
| --- | --- |
| COc1cc(OC)c(OC)cc1/C=C/c1nc2cc3ccccc3cc2c(=O)n1-c1ccc(F)c(Cl)c1 | inactive |
| COc1ccc2oc(-c3ccc(C)c(NC(=O)c4sc5ccccc5c4Cl)c3)nc2c1 | inactive |
| Cc1c(-c2nc(-c3ccc4c(c3)OCO4)no2)nnn1-c1ccc(Br)cc1F | inactive |
| O=C(Cc1ccc(F)cc1)N/N=C/c1ccc2c(c1)OCO2 | inactive |
| Cc1cc(Cl)ccc1NC(=O)Cc1ccc(NC(=O)N2CCCCc3ccccc32)cc1 | inactive |
| O=c1c2ccccc2c(-c2ccc(Br)cc2)nn1Cc1ccccc1 | inactive |
| COC(=O)Cc1ccc(NC(=S)NCc2ccccc2)cc1 | inactive |
| COCCN(Cc1ccco1)C(=O)Cn1ncc2c([nH]c3ccccc32)c1=O | inactive |
| COc1ccc(/C=C/C(=O)c2cc(Br)ccc(=O)c2O)cc1 | 44.7 µM (active) |
| COc1ccc(-c2c(C#Cc3ccccc3)c3ccccc3n2C)cc1 | inactive |
| COc1ccc(NC(=O)CN2CCCN(Cc3ccccc3)S2(=O)=O)cc1 | inactive |
| N#C/C(=C/c1cccc([N+](=O)[O-])c1)c1nnc2n1CCCCC2 | inactive |
| C/C=C\C=C\C(=O)N1CC2(CC(c3cccc(NC(=O)/C(C)=C\C)c3)=NO2)C[C@H]1C(N)=O (stereo partly specified) | inactive |
| CCC(=O)OCCNc1nc(-c2ccccc2)nc2ccccc12 | inactive |
| O=C(COc1ccc(/C=N/NS(=O)(=O)c2ccccc2)cc1)NCCc1ccccc1 | inactive |
| O=c1c2ccccc2ncn1/N=C/c1ccccc1 | inactive |
| COc1ccc(-c2csc(Nc3ccc(O)cc3)n2)cc1 | 35.5 µM (active) |
| CC(=O)c1nn(-c2ccc(OC(F)(F)F)cc2)nc1Nc1ccccc1 | inactive |
| O=C(/C=C/c1ccco1)NC(=S)Nc1ccccc1Br | inactive |
| COc1ccc(-c2csc(NC(=O)COC(=O)Cc3ccc(Cl)cc3Cl)n2)cc1 | inactive |
| CC1CCCN(C(=O)c2cc(-c3ccco3)nc3ccccc23)C1 (stereo unspecified) | inactive |
| Cc1cc(C)c(/C=C/c2onc(C)c2S(=O)(=O)N2CCC(C(=O)Nc3ccc(Cl)cc3C)CC2)c(C)c1 | inactive |
| CCCCc1nn2c(=O)cc(COC(=O)c3ccccc3NC(=O)C(C)(C)C)nc2s1 | inactive |

| Compound | Potency |
| --- | --- |
| Cc1ccsc1/C=N/Nc1ccc(Cl)nn1 | inactive |
| Cn1c(=O)c(=O)n(C)c2cc(NC(=O)c3ccccc3Br)ccc21 | inactive |
| Oc1ccc(Br)cc1C=Nc1ccc2[nH]ncc2c1 | inactive |
| CCCSc1ncc(Cl)c(C(=O)Nc2sc3c(c2C(=O)NCCOC)CCCC3)n1 | inactive |
| COc1ccc(Cl)cc1NC(=O)C(C)Sc1nc2c(c(=O)[nH]1)CCCC2 (stereo unspecified) | inactive |
| O=C(O)c1cccc(NC(=S)N/N=C/c2c[nH]c3ccccc23)c1 | inactive |
| Cc1ccc2nc(N3CCN(c4cccc(Cl)c4)CC3)c3nnnn3c2c1 | inactive |
| COc1ccc(N2CCN(Cc3nnc(-c4ccccc4)o3)CC2)cc1 | inactive |
| COc1ccc(CCC(=O)NCCc2csc(-c3ccc(Cl)cc3)n2)cc1 | inactive |
| COc1ccc(-c2nnc(SCC(=O)c3ccco3)n2-c2ccccc2)cc1 | inactive |
| COCCCNC(=O)c1ccc(NC(=O)c2nsc3ccccc23)cc1 | inactive |
| CC(C)(C)OC(=O)NNc1c2ccccc2nc2ccccc12 | inactive |
| COc1cccc(-n2cc(C(=O)NCc3cccc(Cl)c3)c3ccccc3c2=O)c1 | inactive |
| COc1ccc(/C=N/OCC(=O)N(Cc2ccccc2)c2ccccc2C(=O)O)cc1 | inactive |
| Cc1ccccc1OCCSc1nc2ccc(NC(=O)c3ccco3)cc2s1 | inactive |
| COc1cccc(-c2cc(C(=O)Nc3ccc(C)cc3)[nH]n2)c1 | inactive |
| CCOC(=O)c1c(S(=O)(=O)N2CCCC(C(=O)NCc3ccc(F)cc3)C2)c(C)n(CC)c1C (stereo unspecified) | inactive |
| COc1ccccc1N1CCN(c2ncnc3onc(-c4ccc(F)cc4)c23)CC1 | inactive |
| CCC(C)NC(=O)CSC1=Nc2ccccc2C2=NC(CCC(=O)NCc3ccco3)C(=O)N12 (stereo unspecified) | inactive |
| Cc1ccc(C)c(N2CCN(c3ccc4cc(S(=O)(=O)N5CCC(C)CC5)ccc4n3)CC2)c1 | inactive |
| CCOc1ccccc1CNC(=O)Nc1cn(CC(C)C)c(=O)c2ccccc12 | inactive |
| Cc1onc(-c2ccc(F)cc2F)c1C(=O)Nc1cccc(C(F)(F)F)c1 | inactive |
| CCOCCCn1c(SCC(=O)Nc2ccc(CC)cc2)nc2ccccc2c1=O | inactive |

| Compound | Potency |
| --- | --- |
| COc1ccc(NCCc2ccccn2)cc1 | 56.2 µM (active) |
| COc1ccc(-c2noc(CSc3nnc(-c4ccccc4)n3-c3ccc(F)cc3)n2)c(OC)c1 | inactive |
| Fc1ccc(C(Nc2ccc(Cl)c(C(F)(F)F)c2)c2nnc(-c3ccccc3)o2)cc1 (stereo unspecified) | inactive |
| Oc1c(Br)cccc1/C=N/Nc1c(F)c(F)c(F)c(F)c1F | inactive |
| CCOC(=O)Cn1c(=O)n(C2CCCCC2)c2nc(-c3cccc(OC)c3)nc(C(N)=O)c21 | inactive |
| COc1ccccc1-c1nnc(NC(=O)c2cccc(N3C(=O)CCC3=O)c2)o1 | 25.1 µM (active) |
| Cc1csc(SCC(=O)Nc2sccc2C#N)n1 | 56.2 µM (active) |
| CCCCN(C)c1nnc(NC(=O)Nc2ccc(Br)c(C)c2)s1 | inactive |
| O=C(NCCCn1ccnc1)c1cc(Br)c(Br)s1 | inactive |
| CC(=O)NC(Cc1c[nH]c2ccccc12)C(=O)NCCc1ccccc1 (stereo unspecified) | inactive |
| Cc1ccc(S(=O)(=O)N2[C@@H](c3ccccc3F)C(C(=O)O)=CC[C@H]2c2ccc(Cl)cc2)cc1 | inactive |
| Cc1cc2ccccc2n1CCNC(=O)c1ccc(F)cc1 | inactive |
| Cc1ccc(C(=O)NCCSc2c(C)[nH]c3ccccc23)cc1C | inactive |
| COc1cc(OC)c2ccc(=O)oc2c1C(CCN1CCN(c2ccccc2)CC1)c1ccc2c(c1)OCO2 (stereo unspecified) | 25.1 µM (active) |
| S=c1[nH]nc(COc2ccccc2)n1-c1ccccc1 | inactive |
| O=C(NCc1ccccn1)c1ccc2nc(-c3ccco3)c(-c3ccco3)nc2c1 | 11.2 µM (active) |
| COc1ccccc1OCCCn1c(-c2ccc(Cl)cc2)nc2ccccc2c1=O | inactive |
| CCc1ccc(CNC(=O)c2cc3c(=O)n(CC)c4ccccc4c3s2)cc1 | inactive |
| COc1ccc(C2=NC(c3ccncc3)=Nc3ccc(Br)cc3N2)cc1 | 28.2 µM (active) |
| COc1ccccc1CNC(=O)C(Cc1ccccc1)NS(=O)(=O)c1ccc2c(c1)oc(=O)n2C (stereo unspecified) | inactive |
| O=C(CN1C(=O)COc2ccccc21)NCCN1CCc2ccccc2C1 | inactive |
| S=C(Nc1cccc(Cl)c1)Nc1ccc2c(c1)OCCO2 | inactive |
| N#Cc1ccc(Oc2cc(C(F)(F)F)nc(-c3ccccn3)n2)cc1 | inactive |

| Compound | Potency |
| --- | --- |
| COCCNC(=S)N1CCN(C)CC1 | 39.8 µM (active) |
| Cc1cc(C(=O)N/N=C/c2ccc(O)c([N+](=O)[O-])c2)c(C)n1-c1ccc(F)cc1 | 50.1 µM (active) |
| O=C(O)C1=C[C@H](c2cccs2)C[C@H](OCCCCO)O1 | 79.4 µM (active) |
| O=C(C1CCN(S(=O)(=O)c2cnc[nH]2)CC1)N1CCN(Cc2ccc3c(c2)OCO3)CC1 | inactive |
| COc1ccc(N2CCN(C(=O)c3ccc(N4CCCCS4(=O)=O)cc3)CC2)cc1 | 50.1 µM (active) |
| N#Cc1ccsc1NC(=O)CN1CCN(S(=O)(=O)c2cc(Cl)ccc2Cl)CC1 | inactive |
| Clc1cccc(CN2COc3c(cc(Cl)c4cccnc34)C2)c1 | 28.2 µM (active) |
| Cc1ccc(-c2nc(SCC(=O)Nc3ccccc3OC(F)F)c3c(C)c(C(=O)O)sc3n2)cc1 | 44.7 µM (active) |
| Cc1ccc(OCC(=O)Nc2ccc(Cl)c(-c3nc4ccccc4[nH]3)c2)cc1C | inactive |
| O=C(NCCc1ccc(Cl)cc1)c1ccc2c(c1)N(Cc1ccc(F)cc1)C(=O)CS2 | inactive |
| O=C(CNC(=O)c1ccc2ccccc2c1)Nc1ncccc1O | 50.1 µM (active) |
| Cc1c(CCC(=O)O)c(=O)oc2c(C)c(OCc3ccccc3Cl)ccc12 | 70.8 µM (active) |
| O=C(Nc1nnc(C2CC2)s1)c1cc(Cl)sc1Cl | inactive |
| COc1ccc(-c2cccc(NS(=O)(=O)c3cc(C)c(OC)c(C)c3C)c2)nn1 | inactive |
| CCC(=O)Nc1cccc(-c2nc3cc(C)ccc3o2)c1 | inactive |
| Cc1ccccc1NC(=O)Nc1ccccc1N1CCCCC1 | inactive |
| c1ccc(-c2cc(-c3nnc4sc(-c5ccccn5)nn34)[nH]n2)cc1 | inactive |
| O=c1[nH]c2ccccc2n2c(-c3ccccc3)nnc12 | 20 µM (active) |
| C#CCOCCOCCOCCNc1nc(N2CCN(C(=O)C(Cc3ccc(O)cc3)n3cc(C(N)CC(C)C)nn3)CC2)nc(N2CCN(C(=O)C(Cc3ccc(O)cc3)n3cc(C(N)C(C)CC)nn3)CC2)n1 (stereo unspecified) | 56.2 µM (active) |
| CC1=CC(C)(C)N(C(=O)CSc2nnc(-c3ccccc3)o2)c2ccc(C)cc21 | inactive |
| COc1ccc(Cn2ccn(Cc3cccc(OC)c3)c(=O)c2=O)cc1 | inactive |
| CCOCCc1nn2c(=O)cc(COC(=O)CNC(=O)c3ccc(C(C)(C)C)cc3)nc2s1 | inactive |
